{"source": "PubChem BioAssay (NCI)", "note": "Several values for one entry are separate records, joined by “and”; a condition that tells them apart may be missing. Equal values may be shown once. Compounds without any hit were thinned out: in the full panel of roughly 79,000, 15% have a hit. Activity calls are given as the source filed them. Cut-off read from the data, not from the text of the source: active = growth inhibition above about 70%; inactive = the rest.", "data": [{"assay": "NCI Yeast Anticancer Drug Screen. Data for the mlh1 rad18 strain (AID 175)", "conditions": "S. cerevisiae mlh1 rad18 strain growth inhibition; at 50.0 µM; active compounds read high", "how_it_was_run": "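Yeast w/ defined DNA-repair lesions; compound exposure; growth vs vehicle controls → % inhibition.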", "values": [{"smiles": "Nc1ccccc1C(=O)Oc1ccccn1", "growth inhibition": "6.35% (inactive)"}, {"smiles": "COc1ccc2c(c1O)-c1cc(O)cc3c1C(C2)NCC3", "note": "(stereo not given)", "growth inhibition": "30.9% (inactive)"}, {"smiles": "CN1CCCC(OC(=O)C(c2ccccc2)C2(O)CCCC2)C1", "note": "(stereo not given)", "growth inhibition": "16.8% (inactive)"}, {"smiles": "NC(=O)c1ccc(NN=O)nc1", "growth inhibition": "-2.5% (inactive)"}, {"smiles": "CC(=O)[O-].[Ni].c1ccc(/C(=N\\Nc2ccccn2)c2ccccn2)cc1", "growth inhibition": "18.6% (inactive)"}, {"smiles": "[N-]=[N+]=CC(=O)OCC(N)C(=O)O", "note": "(stereo not given)", "growth inhibition": "-0.6% (inactive)"}, {"smiles": "CCN1C2CCC1CC(=O)C2", "growth inhibition": "7.85% (inactive)"}, {"smiles": "C[CH2][Sn]([CH2]C)([O]C(=O)c1ccc(F)cc1)[O]C(=O)c1ccc(F)cc1", "growth inhibition": "17.6% (inactive)"}, {"smiles": "CCCN=Cc1ccccc1O.CCCN=Cc1ccccc1O.[Ni]", "growth inhibition": "29.8% (inactive)"}, {"smiles": "C#CCOC(C(=O)OC1CCN(C)CC1)(c1ccccc1)c1ccccc1", "growth inhibition": "-1.95% (inactive)"}, {"smiles": "CCOC(CNC(=O)c1ccc(S(=O)(=O)F)cc1)OCC", "growth inhibition": "26.4% (inactive)"}, {"smiles": "NS(=O)(=O)c1ccc([As]=O)cc1", "note": "(stereo not given)", "growth inhibition": "-37.8% (inactive)"}, {"smiles": "CSCCC(N)P(C)(=O)O", "note": "(stereo not given)", "growth inhibition": "-17.5% (inactive)"}, {"smiles": "NC1(O)C(=O)NC(=O)NC1=O", "growth inhibition": "5.85% (inactive)"}, {"smiles": "COc1cc(C2CNCc3cc(OC)c(O)cc32)ccc1O", "note": "(stereo not given)", "growth inhibition": "1.2% (inactive)"}, {"smiles": "O=[N+]([O-])c1cc(/C=N\\NC(=S)NC2CN3CCC2CC3)ccc1Cl", "note": "(stereo not given)", "growth inhibition": "2.4% (inactive)"}, {"smiles": "NC(=NC(c1ccccc1)c1ccccc1)N[N+](=O)[O-]", "growth inhibition": "-17.9% (inactive)"}, {"smiles": "COc1ccc(NC(=O)C(=O)C(CC2C(=O)NC(=S)NC2=O)C(=O)c2ccc3ccccc3c2)c([N+](=O)[O-])c1", "note": "(stereo not given)", "growth inhibition": "3.5% (inactive)"}, {"smiles": "CCOC(=O)/C(=C/c1ccc[nH]1)P(=O)(OCC)OCC", "growth inhibition": "-42.1% (inactive)"}, {"smiles": "O=C(O)C1C2Cc3ccccc3C21", "note": "(stereo not given)", "growth inhibition": "-12.6% (inactive)"}, {"smiles": "N=C(N)c1nn[nH]n1", "growth inhibition": "-27.3% (inactive)"}, {"smiles": "O=P(O)(O)C(O)c1ccccc1", "note": "(stereo not given)", "growth inhibition": "17.6% (inactive)"}, {"smiles": "O=P1(C(Cl)Cl)OCCCO1", "growth inhibition": "-0.15% (inactive)"}, {"smiles": "COc1cccc(N2C(=O)C3C(C2=O)C2(Cl)C(Cl)=C(Cl)C3(Cl)C2(Cl)Cl)c1", "note": "(stereo not given)", "growth inhibition": "49.8% (inactive)"}, {"smiles": "COC(C)CCOC(=O)Cc1ccccc1", "note": "(stereo not given)", "growth inhibition": "5.25% (inactive)"}, {"smiles": "N#CC(C#N)=Cc1ccc(Cl)cc1", "growth inhibition": "20.7% (inactive) and 20.1% (inactive)"}, {"smiles": "Cc1ccc(-n2cnc3c(N(CCCl)CCCl)ncnc32)cc1", "growth inhibition": "-3.15% (inactive)"}, {"smiles": "CCCC1CC=CCC12C(=O)NC(=O)NC2=O", "note": "(stereo not given)", "growth inhibition": "12.9% (inactive)"}, {"smiles": "N#Cc1ccc(CCl)cc1", "growth inhibition": "41.7% (inactive)"}, {"smiles": "O=S(=O)(O)O/N=C(\\Cc1ccccc1)SC1OC(CO)C(O)C(O)C1O", "note": "(stereo not given)", "growth inhibition": "-3.25% (inactive)"}, {"smiles": "Cc1nc2ccc(Br)cc2c(=O)n1-c1ccc(N)cc1", "growth inhibition": "5.8% (inactive)"}, {"smiles": "Cc1cccc(C=NCCOCCOCCN=Cc2cccc(C)c2O)c1O.[Ni]", "growth inhibition": "-14.2% (inactive)"}, {"smiles": "CCC1(CCNC(=O)CNC(C)=O)C(=O)NC(=O)NC1=O", "growth inhibition": "10.2% (inactive)"}, {"smiles": "CN1CCOC(c2ccccc2)c2ccsc2CC1", "note": "(stereo not given)", "growth inhibition": "16.8% (inactive)"}, {"smiles": "O=NN1CCNCC1", "growth inhibition": "8.2% (inactive) and -2.55% (inactive)"}, {"smiles": "CN1C(=O)NC(C)(c2cccc(N(CCCl)CCCl)c2)C1=O", "note": "(stereo not given)", "growth inhibition": "27.6% (inactive)"}, {"smiles": "CC1(CCl)COP(=O)(NN)OC1", "note": "(stereo not given)", "growth inhibition": "5.35% (inactive)"}, {"smiles": "CCOC(=O)/C=C1\\Nc2ccccc2C(c2ccccc2)=NC1OC(C)=O", "note": "(stereo not given)", "growth inhibition": "-9% (inactive)"}, {"smiles": "O=C(N=[C-]c1ccc[oH+]1)c1cccnc1.O=C(N=[C-]c1ccc[oH+]1)c1cccnc1.[Ni+2]", "growth inhibition": "5.65% (inactive)"}, {"smiles": "O=c1oc2cc(O)ccc2c(O)c1C(c1ccccn1)c1c(O)c2ccc(O)cc2oc1=O", "growth inhibition": "-52% (inactive)"}]}]}
